# Experimental data from PubChem BioAssay AID1063 (University of Pittsburgh Molecular Library Screening Center, 2008).
# In all, about 200,000 compounds went through this assay and about 18,000 (9%) were called active. Rule as the data show it: active = inhibition above about 50%; inactive = the rest. For the sample, actives were picked, then their nearest neighbours and some compounds at random.
# Assay: antileishmanial activity against promastigotes – primary screen (AID 1063);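 also: promastigotes grown with compound for 44 hours at 28 °C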
# Conditions: Leishmania major promastigotes, resazurin fluorescence viability; at 10 µM; hits give high values
row,SMILES,inhibition
1,Fc1ccccc1N=C1Nc2cccc3cccc1c23,8.76% (inactive)
2,O=C(/C=C/c1c(F)cccc1Cl)Nc1nn[nH]n1,-6.22% (inactive)
3,CCN(CC)CCCNC(=O)Cn1cnc2sc(C)c(S(=O)(=O)N3CCN(c4ncccn4)CC3)c2c1=O,1.29% (inactive)
4,OC(COCC1COc2ccccc2O1)CN1CCN(c2ccc(F)cc2)CC1 (centres undefined),12% (inactive)
5,C/C(=C\c1ccco1)CN1CCC(N2CCC(C(=O)N3CCOCC3)CC2)CC1,77.8% (active)
6,C/C(=N\NC(=O)C(N)=O)c1ccc2c(c1)OCCO2,-3.07% (inactive)
7,Cc1cc([N+](=O)[O-])ccc1NCc1cccc([N+](=O)[O-])c1,-1.47% (inactive)
8,C=C(C)Cn1c(C)cc(C)c(S(=O)(=O)c2ccccc2C)c1=O,96% (active)
9,Cc1ccc(C(=O)NCCNC(=O)c2ccccc2)cc1,30.8% (inactive)
10,O=C(NCCCN1CCOCC1)c1ccc(N2CCCC2)c([N+](=O)[O-])c1,-1.2% (inactive)
11,Cc1nnnn1/C(=C\c1ccccc1)C(=O)OCC(=O)N1CC2(C)CC1CC(C)(C)C2 (centres undefined),100% (active)
12,COc1ccc(NC(=O)CN(Cc2ccccc2)S(C)(=O)=O)cc1OC,-6.14% (inactive)
13,O=C(NC1CCN(Cc2ccccc2)CC1)c1cc(Br)c(Br)[nH]1,60.3% (active)
14,CCOC(=O)CSc1nc2c(sc(=S)n2CCc2ccccc2)c(=O)n1Cc1ccco1,50.2% (active)
15,CC(NC(=O)Nc1ccc2c(c1)OCO2)c1ccncc1 (centres undefined),-3.06% (inactive)
16,CCc1nnc(NC(=O)C2CC(=O)N(c3ccc4c(c3)OCCO4)C2)s1 (centres undefined),-9.31% (inactive)
17,Cn1c(=O)n(Cc2ccco2)c(=N)c2c3c(sc21)CCCC3,13.8% (inactive)
18,COc1ccc(C2C(C(C)=O)=C(O)C(=O)N2CCc2c[nH]c3ccccc23)cc1 (centres undefined),-4.35% (inactive)
19,Cc1nonc1NC(=O)CSc1nc2ccccc2cc1C#N,1.85% (inactive)
20,O=c1c2cc3c(=O)n(CC4CCCO4)c(=O)c3cc2c(=O)n1CC1CCCO1 (centres undefined),-5.65% (inactive)
21,Cc1cccc(-n2c(N)cc(=O)nc2SC(C)C(=O)NC2CCCCC2)c1 (centres undefined),55.9% (active)
22,S=c1ccc2ccccc2[nH]1,-8.39% (inactive)
23,Clc1ncn(CCOc2ccccc2)c1Cl,-6.41% (inactive)
24,COc1ccccc1CC(=O)Nc1ccc([N+](=O)[O-])cc1OC,-0.93% (inactive)

row,SMILES,inhibition
1,Cc1cc([N+](=O)[O-])nn1Cc1ccc(F)cc1,10.1% (inactive)
2,OCC1(CCc2ccccc2)CCN(Cc2ccc3nsnc3c2)CC1,88.2% (active)
3,CCCC(=O)N1CCc2[nH]c3ccccc3c2C1,-2.11% (inactive)
4,O=C(c1cccc(F)c1)N1CCN(c2ccc([N+](=O)[O-])c3cccnc23)CC1,45.7% (inactive)
5,O=C(COC(=O)c1ccco1)NCc1ccc(Cl)cc1,-4.2% (inactive)
6,CCC(C)C(=O)Nc1cc([N+](=O)[O-])ccc1Cl (centres undefined),72.6% (active)
7,COc1ccc(S(=O)(=O)N2CCCCCC2)cc1C(=O)OCC(=O)Nc1cc(C)on1,3.73% (inactive)
8,Cc1ccc(Cl)cc1NC(=O)C1CCN(S(C)(=O)=O)CC1,2.22% (inactive)
9,Cc1ccc(-n2ncc3c2ncn2nc(-c4ccco4)nc32)c(C)c1,-2.03% (inactive)
10,CCc1ccc(CN2C(=O)c3ccccc3C2C(=O)NCC2CCCO2)cc1 (centres undefined),5.61% (inactive)
11,CC1(C)CC(=O)C(CC(=O)N2CCC(Cc3ccccc3)CC2)C(=O)C1,-0.44% (inactive)
12,CN1CCN(CCCCOc2ccccc2-c2ccccc2)CC1,44.5% (inactive)
13,CCN(CC)C(=O)C(=O)Nc1cccc(Br)c1,-4.3% (inactive)
14,CCCC(c1nnnn1C(C)(C)C)N1CCN(Cc2ccccc2)CC1 (centres undefined),-6.34% (inactive)
15,COc1ccccc1-c1nnc(SCC(=O)Nc2ccccc2)o1,2.06% (inactive)
16,Cc1ccnc(N2CCCC(C(=O)Nc3cc(F)ccc3C)C2)n1 (centres undefined),-1.61% (inactive)
17,NS(=O)(=O)c1ccc(NC(=O)COC(=O)C2(c3ccc(F)cc3)CCCC2)cc1,70.2% (active)
18,Cc1cc(C)c(C#N)c(SCC(=O)Nc2ccccc2)n1,-5.68% (inactive)
19,Cn1ccc(=NC=C(C#N)C#N)c2ccccc21,7.93% (inactive)
20,Cc1cc(NC(=O)CSc2nccn2-c2ccc([N+](=O)[O-])cc2)no1,-2.13% (inactive)
21,CC(=O)Cn1ncc(N2CCOCC2)c(Br)c1=O,5.25% (inactive)
22,CC(C(=O)N=Nc1c(O)n(C)c2ccc(Br)cc12)n1cnc2ccccc2c1=O (centres undefined),7.13% (inactive)
23,COc1ccc(Cl)cc1C(=O)NNC(=S)NC(=O)/C=C/c1ccco1,18.7% (inactive)
24,CCc1ccccc1NC(=O)/C(=C/c1ccccc1)c1ccccc1,66% (active)

row,SMILES,inhibition
1,CCCCc1nc2ccccc2c(NC(=O)CN2CCN(C)CC2)c1CCC,32.8% (inactive)
2,CCN(CC)CCNC(=O)c1sc2ncn(CC(=O)Nc3ccc(C)c(Cl)c3)c(=O)c2c1C,87.1% (active)
3,Cc1nn(CC(=O)Nc2ccc3c(c2)OCO3)c(C)c1[N+](=O)[O-],7.29% (inactive)
4,O=Cc1ccc(OCc2cn3ccccc3n2)cc1,-8.44% (inactive)
5,CC1(C)CC(=O)CC2(C1)NCC(c1ccccc1Cl)c1c2[nH]c2ccccc12 (centres undefined),53.5% (active)
6,CCOc1ccc(-c2n[nH]c(C)c2-c2ccccn2)c(O)c1,5.25% (inactive)
7,COc1ccc(-n2nnnc2SCC(=O)NCc2cccs2)cc1,-3.26% (inactive)
8,O=C(NCCN1C(=O)S/C(=C\c2cccnc2)C1=O)c1cccc(OC(F)F)c1,50.6% (active)
9,Fc1ccc(COc2cccc(-c3n[nH]c(=S)o3)c2)cc1,-2.62% (inactive)
10,COc1ccc(Br)cc1/C=N/Nc1ccc(Cl)c(C(=O)O)c1,-11.3% (inactive)
11,COc1ccc(OC)c(C(=O)c2coc3ccc(OC)cc23)c1,6.9% (inactive)
12,CC(=O)c1ccc(NC(=O)CSC(=S)N2CCCC2)cc1,-5.47% (inactive)
13,Cc1cccc2c1N(CCOc1ccccc1)C(=O)C2=O,4.82% (inactive)
14,CCOC(=O)c1c(NC(=O)CCl)sc(C(=O)N(CC)CC)c1C,100% (active)
15,Cc1cccc(OCCC(=O)Nc2cc(S(=O)(=O)N3CCCCC3)ccc2N2CCOCC2)c1,22% (inactive)
16,O=C(NNC(=S)Nc1ccc(Br)cc1Cl)c1ccco1,0.76% (inactive)
17,CC(C)C(=O)Nc1c(O)c2ccccc2[nH]c1=O,-11.4% (inactive)
18,Cc1cccc(CCNS(=O)(=O)c2ccc(S(=O)(=O)NC3CCCC3)cc2)c1,68.6% (active)
19,CCOc1cc(NC(=O)CCl)c(OCC)cc1NC(C)=O,5.77% (inactive)
20,Cc1cccc(C(=O)Nc2nnc(Cc3c[nH]c4ccccc34)s2)c1,19.2% (inactive)
21,NC(=O)C1CCN(Cc2nc3c(Br)cc(Br)cc3c(=O)[nH]2)CC1,-13% (inactive)
22,CCOC(=O)N1CCN(C(c2cccnc2)c2ccc3cccnc3c2O)CC1 (centres undefined),100% (active)
23,COc1cccc(CN(C)CC(=O)Nc2sc3c(c2C#N)CCC3)c1,-4.03% (inactive)
24,OCCN(Cc1ccccc1)Cc1ccc(Cl)cc1,78.8% (active)

row,SMILES,inhibition
1,CCCNS(=O)(=O)c1ccc(CCC(=O)N2CCCC2)cc1,1% (inactive)
2,N/C(=N\OC(=O)Cc1ccccc1[N+](=O)[O-])c1ccc(Br)cc1,10.7% (inactive)
3,CN(C)/C=C(/C(=O)c1ccccc1)S(=O)(=O)c1ccc(Cl)cc1,-6.81% (inactive)
4,O=C(CCC(=O)Nc1ccccc1)N/N=C/c1ccccc1F,0.99% (inactive)
5,O=C(CSc1nnc(-c2cccs2)n1Cc1ccccc1)N1CCc2ccccc2C1,83.6% (active)
6,Nc1nc2n(n1)C(c1ccco1)CC(c1ccc(Cl)c(Cl)c1)N2 (centres undefined),-1.56% (inactive)
7,CCCCN1C(=S)NC[C@@H]1C(C)CC (some centres undefined),-1.31% (inactive)
8,CC(C)NC(=S)N1CCN(C(c2ccccc2)c2ccccc2)CC1,7.72% (inactive)
9,CCCOC1CCCN(Cc2cn(C)nc2-c2ccccc2F)C1 (centres undefined),-5.85% (inactive)
10,COc1ccc(C2=NN(C(=O)CCC(=O)O)C(c3cccs3)C2)cc1OC (centres undefined),-5.57% (inactive)
11,COc1cccc(CN(C)CC(=O)NCc2ccccc2Cl)c1OC,2.93% (inactive)
12,Cc1nn(Cc2ccc(Cl)cc2)c(Cl)c1/C=N/NC(=O)CNc1ccccc1F,8.05% (inactive)
13,O=C(NCc1ccccc1Cl)C1CCCO1 (centres undefined),-3.01% (inactive)
14,COc1ccc(C2CC(c3ccc(C)cc3)Nc3nc(N)nn32)cc1 (centres undefined),3.08% (inactive)
15,COc1ccc(-n2c(C)cc(C(=O)CSc3nnc(-c4cccs4)o3)c2C)cc1,-4.2% (inactive)
16,CN(c1ccccc1)S(=O)(=O)c1cc(C(=O)OCC(=O)N2CCN(C(=O)c3ccco3)CC2)ccc1Cl,-3.3% (inactive)
17,O=C(c1cccc(C(=O)N2CCN(c3ccc(F)cc3)CC2)c1)N1CCN(c2ccc(F)cc2)CC1,-10.6% (inactive)
18,CC1(C)OC(=O)C(=CSc2ccc(C(C)(C)C)cc2)C(=O)O1,-9.81% (inactive)
19,CN(C)/N=C/c1cn(-c2ccccc2)nc1-c1cccnc1,13.5% (inactive)
20,C/C(=N\NC(=O)Cc1ccc(F)cc1)c1ccc(F)cc1,-7.37% (inactive)
21,O=C1Nc2ccc([N+](=O)[O-])cc2C1=Nc1cccc(CO)c1,51% (active)
22,Cc1nn(-c2ccccc2)c(Cl)c1C(=O)Nc1ccccc1,1.56% (inactive)
